Biological target: Chromo domain-containing protein 1 (Saccharomyces cerevisiae (strain ATCC 204508 / S288c) (Baker's yeast)) (UniProt P32657)
Assay: ScCHD-1 Enzyme Inhibition Assay
Format: functional
Design: scale not given: in the data most compounds retested in dose-response had high values
Details: 30 µM

Chain of Chromo domain-containing protein 1 (Saccharomyces cerevisiae (strain ATCC 204508 / S288c) (Baker's yeast)) (P32657 whole entry, the tested form may be a part): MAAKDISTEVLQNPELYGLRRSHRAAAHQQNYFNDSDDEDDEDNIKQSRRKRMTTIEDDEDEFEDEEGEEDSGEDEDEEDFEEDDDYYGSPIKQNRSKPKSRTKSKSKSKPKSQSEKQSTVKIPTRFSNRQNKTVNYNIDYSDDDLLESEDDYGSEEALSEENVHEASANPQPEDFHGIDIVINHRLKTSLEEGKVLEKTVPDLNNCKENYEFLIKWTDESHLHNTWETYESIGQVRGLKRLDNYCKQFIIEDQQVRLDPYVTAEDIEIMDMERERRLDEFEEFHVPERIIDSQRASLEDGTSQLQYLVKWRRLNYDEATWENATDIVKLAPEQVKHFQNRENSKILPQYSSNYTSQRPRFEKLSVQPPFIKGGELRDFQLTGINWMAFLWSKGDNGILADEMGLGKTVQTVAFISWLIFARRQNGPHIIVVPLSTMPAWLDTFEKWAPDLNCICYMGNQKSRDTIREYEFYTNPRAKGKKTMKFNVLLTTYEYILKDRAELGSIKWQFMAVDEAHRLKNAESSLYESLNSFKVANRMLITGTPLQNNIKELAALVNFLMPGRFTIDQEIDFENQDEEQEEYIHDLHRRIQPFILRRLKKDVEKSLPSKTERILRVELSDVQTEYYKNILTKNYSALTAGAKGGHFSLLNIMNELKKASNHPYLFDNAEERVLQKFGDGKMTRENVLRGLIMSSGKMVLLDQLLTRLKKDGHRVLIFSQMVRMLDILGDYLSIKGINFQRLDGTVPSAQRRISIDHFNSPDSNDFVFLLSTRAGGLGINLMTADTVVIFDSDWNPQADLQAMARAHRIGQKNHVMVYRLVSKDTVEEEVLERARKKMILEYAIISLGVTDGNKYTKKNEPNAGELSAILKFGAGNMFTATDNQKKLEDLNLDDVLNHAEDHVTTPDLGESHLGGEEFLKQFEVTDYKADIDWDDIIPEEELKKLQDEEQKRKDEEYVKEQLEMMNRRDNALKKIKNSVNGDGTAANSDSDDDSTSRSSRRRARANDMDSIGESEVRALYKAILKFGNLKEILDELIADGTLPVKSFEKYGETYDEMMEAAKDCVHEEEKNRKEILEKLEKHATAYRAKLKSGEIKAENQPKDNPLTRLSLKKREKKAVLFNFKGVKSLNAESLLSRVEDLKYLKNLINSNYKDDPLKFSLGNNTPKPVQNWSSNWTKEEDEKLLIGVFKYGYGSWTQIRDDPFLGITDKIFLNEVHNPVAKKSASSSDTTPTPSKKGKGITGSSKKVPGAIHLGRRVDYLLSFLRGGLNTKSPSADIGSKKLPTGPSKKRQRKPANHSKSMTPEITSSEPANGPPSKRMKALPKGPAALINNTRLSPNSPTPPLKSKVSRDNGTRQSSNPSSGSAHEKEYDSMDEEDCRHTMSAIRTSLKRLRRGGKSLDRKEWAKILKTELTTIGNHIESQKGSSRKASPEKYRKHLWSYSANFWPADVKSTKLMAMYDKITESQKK

**Q.** How did the Percent Effect turn out when N#CC1(C(=O)N2CCN(Cc3ccon3)CC2)CCC1 was run?
**A.** -3.39%

**Q.** Which Percent Effect does the source give for Cc1ccc2c(c1)c(CNC(=O)C1CC(=O)N(C3CCCC3)C1)nn2C (stereo not given) here?
**A.** -5.94%

**Q.** Which Percent Effect does the source give for CCOc1cc(C)nc(N2CCN(Cc3nccn3C)CC2)n1 here?
**A.** -4.66%

**Q.** Which Percent Effect does the source give for CCN(CC)C(=O)CCNC(=O)N1CCC(c2ccccc2)C1 (stereo not given) here?
**A.** 0.238%

**Q.** For CCN1CCOC(CNCc2ccccc2OCC(=O)N(C)C)C1 (stereo not given), which Percent Effect is on record?
**A.** -2.56%

**Q.** CC(NCc1ccc(Cl)o1)c1nnc2n1CCCC2 (stereo not given) was tested. Which Percent Effect did it give?
**A.** 1.09%

**Q.** Which Percent Effect does the source give for Cc1ccc(NC(=O)Cn2cc(I)cn2)cc1 here?
**A.** 3.77%

**Q.** For CC(C)c1nnc2n1CCN(C(=O)CN1Cc3ccccc3C1=O)C2, which Percent Effect is on record?
**A.** -12.6%

**Q.** For O=C(c1ccc(Cl)c(Cl)c1)N1CCCC(n2cncn2)C1 (stereo not given), which Percent Effect is on record?
**A.** 7.67%

**Q.** Which Percent Effect does the source give for O=C1COc2cc(C(=O)NS(=O)(=O)c3ccccc3F)ccc2N1 here?
**A.** 2.83%

**Q.** How did the Percent Effect turn out when CN(C)[C@@H]1CCN(c2ncccn2)[C@H]1Cc1ccncc1 was run?
**A.** -1.65%

**Q.** For O=C([C@H]1CCCO1)N1CCc2ncnc(NC3CC3)c2CC1, which Percent Effect is on record?
**A.** -4.91%

**Q.** With c1ccc(-c2nnc(CNCCn3cccn3)o2)cc1 as the compound, how does the Percent Effect read?
**A.** -8.2%

**Q.** For CC(C)c1nc2c(n1C)CCN(Cc1nc(-c3cccs3)no1)C2, which Percent Effect is on record?
**A.** 9.28%

**Q.** COCCN1CC[C@@H]2OC[C@H](C(=O)NCc3cccs3)C[C@@H]2C1 was tested. Which Percent Effect did it give?
**A.** -5%

**Q.** How did the Percent Effect turn out when O=C(NCc1ccc(F)cc1)N1CCC(C2OCCO2)CC1 was run?
**A.** -4.56%

**Q.** CN(Cc1nnc(C2CC2)n1C)C1CCN(Cc2ccc(F)cc2)C1 (stereo not given) was tested. Which Percent Effect did it give?
**A.** -10.5%

**Q.** Which Percent Effect does the source give for CN(C(=O)c1cccc2[nH]ncc12)C1CCN(c2ccccn2)CC1 here?
**A.** -18.1%

**Q.** With Cc1nnc(N2CCC(CN(C)C(C)C)CC2)c(C#N)c1C as the compound, how does the Percent Effect read?
**A.** -23.4%

**Q.** Which Percent Effect does the source give for Cc1cc(-c2nnc(SCC(=O)O)n2C(C)c2ccccc2)nn1C (stereo not given) here?
**A.** -1.69%

— ChEMBL document CHEMBL3988442, “University of Dundee, Small-Polar-MMV Screening Library” (2021)
